Reference: PMC5700166

Target: GST-Hu-p50 (Homo sapiens, UniProt P19838 7-356)
Experiment: protein-binding microarray (PBM); PBM: ~300 nM protein, 6 mM HEPES pH 7.8, 80 mM KCl, 0.5 mM EDTA, 0.5 mM EGTA, 6% glycerol, 35 ng/ul poly-dIdC, 1% milk, 1 h, room temperature; Ap Aiptasia and Nv Nematostella (sea anemones) / Co Capsaspora / Aq Amphimedon (sponge) / Dm Drosophila / Hu human; RHD is the Rel homology domain; high values mean tight binding
Conditions: dsDNA, one strand shown

GST-Hu-p50, sequence (P19838 7-356): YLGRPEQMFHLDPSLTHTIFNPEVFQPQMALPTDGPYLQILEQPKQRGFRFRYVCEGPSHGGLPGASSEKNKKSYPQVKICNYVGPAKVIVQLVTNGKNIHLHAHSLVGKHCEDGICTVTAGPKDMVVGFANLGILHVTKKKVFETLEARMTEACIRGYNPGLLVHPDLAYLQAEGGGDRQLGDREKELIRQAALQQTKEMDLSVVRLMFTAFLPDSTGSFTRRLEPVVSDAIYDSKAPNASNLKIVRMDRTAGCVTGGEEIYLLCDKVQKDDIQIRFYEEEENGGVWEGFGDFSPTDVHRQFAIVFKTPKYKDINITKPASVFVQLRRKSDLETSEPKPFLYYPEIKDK

Sequence	binding signal [z-score]
CCGATTAACATCAAAATTACCCCTGATGTTAATCGGGTCTTGATTCGCTTGACGCTGCTG	5.3
CCGATTAACATCAGAAAATCCCCTGATGTTAATCGGGTCTTGATTCGCTTGACGCTGCTG	8.46
CCGATTAACATCAGAGAATCCCCTGATGTTAATCGGGTCTTGATTCGCTTGACGCTGCTG	6.99
CCGATTAACATCAGGGGGCAATATGATGTTAATCGGGTCTTGATTCGCTTGACGCTGCTG	3.82
CCGATTAACATCAAGGGGTTCCCTGATGTTAATCGGGTCTTGATTCGCTTGACGCTGCTG	3.25
CCGATTAACATCAGGAAGCCCCCTGATGTTAATCGGGTCTTGATTCGCTTGACGCTGCTG	5.74
CCGATTAACATCAGGGGGTTTCATGATGTTAATCGGGTCTTGATTCGCTTGACGCTGCTG	6.6
CCGATTAACATCAGGGGAAACCCTGATGTTAATCGGGTCTTGATTCGCTTGACGCTGCTG	7.44
CCGATTAACATCATAATCCCCCATGATGTTAATCGGGTCTTGATTCGCTTGACGCTGCTG	6.67
CCGATTAACATCAGGGGGGATAATGATGTTAATCGGGTCTTGATTCGCTTGACGCTGCTG	5.14
CCGATTAACATCAGGGGTTTCTATGATGTTAATCGGGTCTTGATTCGCTTGACGCTGCTG	5.3
CCGATTAACATCAATTTCCCCCCTGATGTTAATCGGGTCTTGATTCGCTTGACGCTGCTG	6.75
CCGATTAACATCAGATACTCCCCTGATGTTAATCGGGTCTTGATTCGCTTGACGCTGCTG	3.57
CCGATTAACATCAATTTCCCCCATGATGTTAATCGGGTCTTGATTCGCTTGACGCTGCTG	6.86
CCGATTAACATCAGGGAAAACCCTGATGTTAATCGGGTCTTGATTCGCTTGACGCTGCTG	5.66
CCGATTAACATCAAAATGTCCCCTGATGTTAATCGGGTCTTGATTCGCTTGACGCTGCTG	5.58
CCGATTAACATCACCGTTTCCCCTGATGTTAATCGGGTCTTGATTCGCTTGACGCTGCTG	5.1
CCGATTAACATCAGGGGAACAAATGATGTTAATCGGGTCTTGATTCGCTTGACGCTGCTG	3.24
CCGATTAACATCAAGGGGGTATCTGATGTTAATCGGGTCTTGATTCGCTTGACGCTGCTG	4.61
CCGATTAACATCAGAAATTCCCCTGATGTTAATCGGGTCTTGATTCGCTTGACGCTGCTG	7.96

Sequence	binding signal [z-score]
CCGATTAACATCAAGGGAATTTCTGATGTTAATCGGGTCTTGATTCGCTTGACGCTGCTG	5.75
CCGATTAACATCAGGGGAATACCTGATGTTAATCGGGTCTTGATTCGCTTGACGCTGCTG	6.93
CCGATTAACATCAAATTTCCCCCTGATGTTAATCGGGTCTTGATTCGCTTGACGCTGCTG	7.66
CCGATTAACATCAAAACTCCCCCTGATGTTAATCGGGTCTTGATTCGCTTGACGCTGCTG	8.06
CCGATTAACATCAGAATCCCCCCTGATGTTAATCGGGTCTTGATTCGCTTGACGCTGCTG	7.06
CCGATTAACATCAGGGGAGGTAATGATGTTAATCGGGTCTTGATTCGCTTGACGCTGCTG	2.14
CCGATTAACATCAGGGGGGTTTATGATGTTAATCGGGTCTTGATTCGCTTGACGCTGCTG	6.31
CCGATTAACATCAAAAATCCCACTGATGTTAATCGGGTCTTGATTCGCTTGACGCTGCTG	3.73
CCGATTAACATCAACGAATCCCCTGATGTTAATCGGGTCTTGATTCGCTTGACGCTGCTG	5.69
CCGATTAACATCAAGCAATCCCCTGATGTTAATCGGGTCTTGATTCGCTTGACGCTGCTG	5.37
CCGATTAACATCAAGGGTATTCCTGATGTTAATCGGGTCTTGATTCGCTTGACGCTGCTG	4.55
CCGATTAACATCAGGGGAAAAGATGATGTTAATCGGGTCTTGATTCGCTTGACGCTGCTG	5.18
CCGATTAACATCAGGGGAATGCATGATGTTAATCGGGTCTTGATTCGCTTGACGCTGCTG	5.41
CCGATTAACATCAGGGAAATCCATGATGTTAATCGGGTCTTGATTCGCTTGACGCTGCTG	3.96
CCGATTAACATCAGATTTACCCCTGATGTTAATCGGGTCTTGATTCGCTTGACGCTGCTG	3.46
CCGATTAACATCACCGTTCCCCCTGATGTTAATCGGGTCTTGATTCGCTTGACGCTGCTG	5.25
CCGATTAACATCAGAATTTCCCATGATGTTAATCGGGTCTTGATTCGCTTGACGCTGCTG	4.04
CCGATTAACATCAGGGGATTACCTGATGTTAATCGGGTCTTGATTCGCTTGACGCTGCTG	6.76
CCGATTAACATCAGGGGAAGATATGATGTTAATCGGGTCTTGATTCGCTTGACGCTGCTG	5.33
